Active and inactive are the calls of the source. How the source made its calls: active means hit-call score of the fitted dose curve at least 0.9, where 1 is the maximum; inactive means score below 0.9.
Legend:
Settings in all cases: mRNA level, 48 h; actives raise or lower the signal
[1] = read-out: JUN Transcription Factor, JUN (gene 3725); experiment: LTEA_HepaRG_JUN: Life Technologies and Expression Analysis (LTEA) Assay for JUN Transcription Factor using HepaRG (AID 2283513)
Summary of the method: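 mRNA measured by TaqMan qRT-PCR after 48 h chemical exposure of HepaRG cultures; normalization to three housekeeping genes. Duplicate eight-point half-log curves from 100 uM in 0.5% DMSO; gain or loss fitted against DMSO baseline.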

[2] = read-out: Lipase C (LIPC), LIPC (gene 3990); experiment: LTEA_HepaRG_LIPC: Life Technologies and Expression Analysis (LTEA) Assay for Lipase C (LIPC) using HepaRG (AID 2283514)
Summary of the method: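 In this multiplexed gene-expression screen, human HepaRG cultures received test chemicals for 48 h across eight concentrations with 100 uM highest, in duplicate. Values reflect LIPC mRNA induction or suppression versus DMSO vehicle, from normalized qRT-PCR.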

[3] = read-out: Lipoprotein lipase (LPL), LPL (gene 4023); experiment: LTEA_HepaRG_LPL: Life Technologies and Expression Analysis (LTEA) Assay for Lipoprotein lipase (LPL) using HepaRG (AID 2283515)
Summary of the method: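 Concentration-response testing used half-log steps from 100 uM in 0.5% DMSO on human HepaRG cells, 48 h, duplicate wells. Phenobarbital 1 mM served as induction control; LPL mRNA was normalized to ACTB, GAPDH, POLR2A.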

[4] = read-out: MicroRNA 122 (MIR122), gene 406906; experiment: LTEA_HepaRG_MIR122: Life Technologies and Expression Analysis (LTEA) Assay for MicroRNA 122 (MIR122) using HepaRG (AID 2283516); further: the transcript read is the microRNA miR-122
Summary of the method: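 Expression measured by microfluidic qRT-PCR with three housekeeping genes for normalisation, after 48 h treatment of HepaRG cultures. Eight concentrations (top 100 uM, half-log steps, 0.5% DMSO vehicle) in duplicate; gain or loss fitted relative to vehicle.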

[5] = read-out: matrix metalloproteinase-10 (MMP10), MMP10 (gene 4319); experiment: LTEA_HepaRG_MMP10: Life Technologies and Expression Analysis (LTEA) Assay for matrix metalloproteinase-10 (MMP10) using HepaRG (AID 2283517)
Summary of the method: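 In differentiated HepaRG cultures kept in 0.5% DMSO, test chemicals act for 48 h over an eight-point range with a top dose of 100 uM. Expression is then quantified by TaqMan RT-PCR against ACTB, GAPDH and POLR2A.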

MYC, MYC (gene 4609) = experiment: LTEA_HepaRG_MYC: Life Technologies and Expression Analysis (LTEA) Assay for MYC using HepaRG (AID 2283518)
Summary of the method: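 MYC transcript changes, up or down relative to 0.5% DMSO, from TaqMan qRT-PCR normalized to three housekeeping genes. Human HepaRG cultures received chemicals for 48 h at eight half-log concentrations up to 100 uM, in duplicate.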

[6] = read-out: matrix metalloproteinase-3 (MMP3), MMP3 (gene 4314); experiment: LTEA_HepaRG_MMP3: Life Technologies and Expression Analysis (LTEA) Assay for matrix metalloproteinase-3 (MMP3) using HepaRG (AID 2283519)
Summary of the method: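 Human liver HepaRG cultures received chemicals (top concentration 100 uM, 0.5% DMSO) for 48 h in duplicate. MMP3 mRNA induction or loss was then assessed via TaqMan qRT-PCR with housekeeping-gene normalisation.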

[7] = read-out: Paternally Expressed 10 (PEG10), PEG10 (gene 23089); experiment: LTEA_HepaRG_PEG10: Life Technologies and Expression Analysis (LTEA) Assay for Paternally Expressed 10 (PEG10) using HepaRG (AID 2283520)
Summary of the method: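 PEG10 transcript measured by Fluidigm qRT-PCR, normalized to three housekeeping genes, in HepaRG cells treated 48 h (highest 100 uM, half-log steps, 0.5% DMSO vehicle). Cells plated 48 h before switching to serum-free induction medium.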

[8] = read-out: Nuclear factor NF-kappa-B p105 subunit (Homo sapiens) (UniProt P19838); experiment: LTEA_HepaRG_NFKB1: Life Technologies and Expression Analysis (LTEA) Assay for Nuclear Factor Kappa B Subunit 1 (NFKB1) using HepaRG (AID 2283521);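 further: TaqMan qRT-PCR transcript normalised to ACTB GAPDH and POLR2A housekeeping genes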
Summary of the method: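 Differentiated human HepaRG cells in serum-free induction medium with 0.5% DMSO were exposed for 48 h to eight half-log concentrations, top 100 uM, in duplicate. NFKB1 mRNA measured by Fluidigm TaqMan qRT-PCR, normalised to ACTB, GAPDH and POLR2A; bidirectional fit versus DMSO.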

[9] = read-out: Protein phosphatase 2A (PPP2R4), PTPA (gene 5524); experiment: LTEA_HepaRG_PPP2R4: Life Technologies and Expression Analysis (LTEA) Assay for Protein phosphatase 2A (PPP2R4) using HepaRG (AID 2283522)
Summary of the method: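 Expression was quantified by Fluidigm qRT-PCR normalised to three housekeeping genes after 48 h treatment. Human HepaRG cells received an 8-point series from 100 µM downward by half-logs, in duplicate with 0.5% DMSO vehicle and 1 mM phenobarbital as induction control.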

[10] = read-out: Phosphatase and tensin (PTEN), PTEN (gene 5728); experiment: LTEA_HepaRG_PTEN: Life Technologies and Expression Analysis (LTEA) Assay for Phosphatase and tensin (PTEN) using HepaRG (AID 2283523)
Summary of the method: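 Expression of PTEN is quantified in the human liver line HepaRG following two days of dosing (top concentration 100 uM, half-log dilutions, 0.5% DMSO). Values derive from bidirectional curve fitting relative to DMSO controls.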

[11] = read-out: solute carrier (SLC22A1), SLC22A1 (gene 6580); experiment: LTEA_HepaRG_SLC22A1: Life Technologies and Expression Analysis (LTEA) Assay for solute carrier (SLC22A1) using HepaRG (AID 2283524)
Summary of the method: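 Transcript induction or suppression of SLC22A1 in human HepaRG cultures is scored after 48 h chemical treatment, with DMSO (0.5%) as baseline for bidirectional fitting. Concentrations span eight half-log points topping at 100 uM.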

[12] = read-out: Pyruvate Dehydrogenase Kinase 4 (PDK4), PDK4 (gene 5166); experiment: LTEA_HepaRG_PDK4: Life Technologies and Expression Analysis (LTEA) Assay for Pyruvate Dehydrogenase Kinase 4 (PDK4) using HepaRG (AID 2283525)
Summary of the method: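 Eight-point, half-log concentration series (max 100 uM, 0.5% DMSO) applied to differentiated HepaRG cells for 48 h in duplicate. Endpoint: PDK4 mRNA induction or repression by qRT-PCR against DMSO baseline.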

[13] = read-out: NAD(P)H dehydrogenase [quinone] 1 (NQO1), NQO1 (gene 1728); experiment: LTEA_HepaRG_NQO1: Life Technologies and Expression Analysis (LTEA) Assay for NAD(P)H dehydrogenase [quinone] 1 (NQO1) using HepaRG (AID 2283526)
Summary of the method: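 NQO1 transcript induction or loss measured by TaqMan qRT-PCR, referenced to three housekeeping genes and fitted bidirectionally against 0.5% DMSO. HepaRG cultures exposed 48 h, duplicate, eight-point half-log series, top 100 uM.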

[14] = read-out: Nuclear factor erythroid 2-related factor 2 (Homo sapiens) (UniProt Q16236); experiment: LTEA_HepaRG_NFE2L2: Life Technologies and Expression Analysis (LTEA) Assay for Nuclear factor erythroid 2-related factor 2 (NFE2L2) Transcription Factor using HepaRG (AID 2283527);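 further: TaqMan qRT-PCR transcript level normalised to ACTB GAPDH and POLR2A housekeeping genes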
Summary of the method: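 Human liver HepaRG line treated in duplicate for 48 h with an eight-point series topping at 100 uM. Gene expression of NFE2L2 by qRT-PCR, bidirectionally fitted against the vehicle control.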

[15] = read-out: succinate dehydrogenase complex iron sulfur subunit B (SDHB), SDHB (gene 6390); experiment: LTEA_HepaRG_SDHB: Life Technologies and Expression Analysis (LTEA) Assay for succinate dehydrogenase complex iron sulfur subunit B (SDHB) using HepaRG (AID 2283528)
Summary of the method: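 HepaRG cells (~100,000/well, plated 48 h) exposed in duplicate for 48 h in serum-free induction medium to 8-point half-log series from 100 uM in 0.5% DMSO; mRNA by qRT-PCR normalised to ACTB, GAPDH, POLR2A; bidirectional fit versus DMSO.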

[16] = read-out: Signal transducer and activator of transcription 3 (Homo sapiens) (UniProt P40763); experiment: LTEA_HepaRG_STAT3: Life Technologies and Expression Analysis (LTEA) Assay for Signal transducer and activator of transcription (STAT3) using HepaRG (AID 2283529)
Summary of the method: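 In this transcriptional endpoint, HepaRG cultures receive test chemicals at up to 100 uM for 48 h, tested in duplicate. STAT3 mRNA is normalized to ACTB, GAPDH and POLR2A.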

[17] = read-out: solute carrier (SLCO1B1), SLCO1B1 (gene 10599); experiment: LTEA_HepaRG_SLCO1B1: Life Technologies and Expression Analysis (LTEA) Assay for solute carrier (SLCO1B1) using HepaRG (AID 2283530)
Summary of the method: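 SLCO1B1 transcript levels were quantified by TaqMan qRT-PCR using three housekeeping genes for normalization. This followed 48 h chemical exposure (100 uM top, half-log, 8 points, 0.5% DMSO) of HepaRG liver cells, with gain or loss fitted relative to DMSO.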

[18] = read-out: sulfotransferase 2A1 (SULT2A1), SULT2A1 (gene 6822); experiment: LTEA_HepaRG_SULT2A1: Life Technologies and Expression Analysis (LTEA) Assay for sulfotransferase 2A1 (SULT2A1) using HepaRG (AID 2283531)
Summary of the method: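 Expression change of SULT2A1, by qRT-PCR with three housekeeping-gene normalization, was scored bidirectionally versus DMSO. Cells: differentiated HepaRG, dosed in duplicate for 48 h across 8 points, highest 100 µM, half-log dilution, 0.5% DMSO.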

[19] = read-out: Transforming Growth Factor (TGFA), TGFA (gene 7039); experiment: LTEA_HepaRG_TGFA: Life Technologies and Expression Analysis (LTEA) Assay for Transforming Growth Factor (TGFA) using HepaRG (AID 2283532)
Summary of the method: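 Gene expression of TGFA was quantified by qRT-PCR after human HepaRG cells were treated for 48 h with test chemicals (eight concentrations, highest 100 uM, 0.5% DMSO). Activity in either direction was fitted relative to DMSO.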

Measured: outcome

Sequence of Nuclear factor erythroid 2-related factor 2 (Homo sapiens) (Q16236 whole entry, looked up): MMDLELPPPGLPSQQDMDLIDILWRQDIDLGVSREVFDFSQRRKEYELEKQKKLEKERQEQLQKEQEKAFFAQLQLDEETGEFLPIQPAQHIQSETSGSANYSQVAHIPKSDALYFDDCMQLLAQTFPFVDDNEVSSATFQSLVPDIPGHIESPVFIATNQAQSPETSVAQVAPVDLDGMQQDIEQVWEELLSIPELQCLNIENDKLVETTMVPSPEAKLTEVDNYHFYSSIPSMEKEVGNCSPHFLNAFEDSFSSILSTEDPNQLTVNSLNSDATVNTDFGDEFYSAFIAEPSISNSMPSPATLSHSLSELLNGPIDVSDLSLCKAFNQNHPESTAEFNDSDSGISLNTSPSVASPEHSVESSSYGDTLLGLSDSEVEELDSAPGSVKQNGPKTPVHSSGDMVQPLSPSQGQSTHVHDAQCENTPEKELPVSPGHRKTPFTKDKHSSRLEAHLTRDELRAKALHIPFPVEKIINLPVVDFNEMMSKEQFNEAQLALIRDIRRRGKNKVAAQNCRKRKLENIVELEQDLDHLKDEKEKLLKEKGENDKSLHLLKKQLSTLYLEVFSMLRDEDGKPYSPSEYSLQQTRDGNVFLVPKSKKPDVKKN
Sequence of Nuclear factor NF-kappa-B p105 subunit (Homo sapiens) (P19838 whole entry, looked up): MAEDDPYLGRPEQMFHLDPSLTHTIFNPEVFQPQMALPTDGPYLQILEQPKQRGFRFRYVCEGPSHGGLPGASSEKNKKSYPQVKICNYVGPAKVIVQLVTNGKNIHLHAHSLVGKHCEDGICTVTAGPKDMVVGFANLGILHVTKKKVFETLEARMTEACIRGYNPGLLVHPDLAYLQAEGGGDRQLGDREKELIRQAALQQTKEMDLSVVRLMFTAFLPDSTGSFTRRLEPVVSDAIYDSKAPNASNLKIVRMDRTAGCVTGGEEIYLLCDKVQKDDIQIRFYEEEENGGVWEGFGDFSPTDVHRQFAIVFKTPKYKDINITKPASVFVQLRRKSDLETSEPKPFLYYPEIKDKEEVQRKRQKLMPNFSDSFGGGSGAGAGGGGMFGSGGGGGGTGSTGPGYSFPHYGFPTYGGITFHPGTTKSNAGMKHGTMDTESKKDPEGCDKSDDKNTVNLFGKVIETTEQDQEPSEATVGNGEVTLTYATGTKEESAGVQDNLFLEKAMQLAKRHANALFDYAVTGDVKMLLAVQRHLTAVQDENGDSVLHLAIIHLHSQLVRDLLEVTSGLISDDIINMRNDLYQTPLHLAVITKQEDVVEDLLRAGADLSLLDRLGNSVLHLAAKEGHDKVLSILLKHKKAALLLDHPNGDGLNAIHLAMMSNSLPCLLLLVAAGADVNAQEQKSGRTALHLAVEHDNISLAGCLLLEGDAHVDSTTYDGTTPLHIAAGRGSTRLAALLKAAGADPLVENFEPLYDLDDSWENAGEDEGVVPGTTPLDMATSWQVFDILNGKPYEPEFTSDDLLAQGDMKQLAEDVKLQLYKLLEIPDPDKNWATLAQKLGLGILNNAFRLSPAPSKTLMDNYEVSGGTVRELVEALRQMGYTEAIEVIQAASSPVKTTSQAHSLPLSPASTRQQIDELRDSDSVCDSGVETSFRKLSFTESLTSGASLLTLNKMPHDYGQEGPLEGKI
Sequence of Signal transducer and activator of transcription 3 (Homo sapiens) (P40763 whole entry, looked up): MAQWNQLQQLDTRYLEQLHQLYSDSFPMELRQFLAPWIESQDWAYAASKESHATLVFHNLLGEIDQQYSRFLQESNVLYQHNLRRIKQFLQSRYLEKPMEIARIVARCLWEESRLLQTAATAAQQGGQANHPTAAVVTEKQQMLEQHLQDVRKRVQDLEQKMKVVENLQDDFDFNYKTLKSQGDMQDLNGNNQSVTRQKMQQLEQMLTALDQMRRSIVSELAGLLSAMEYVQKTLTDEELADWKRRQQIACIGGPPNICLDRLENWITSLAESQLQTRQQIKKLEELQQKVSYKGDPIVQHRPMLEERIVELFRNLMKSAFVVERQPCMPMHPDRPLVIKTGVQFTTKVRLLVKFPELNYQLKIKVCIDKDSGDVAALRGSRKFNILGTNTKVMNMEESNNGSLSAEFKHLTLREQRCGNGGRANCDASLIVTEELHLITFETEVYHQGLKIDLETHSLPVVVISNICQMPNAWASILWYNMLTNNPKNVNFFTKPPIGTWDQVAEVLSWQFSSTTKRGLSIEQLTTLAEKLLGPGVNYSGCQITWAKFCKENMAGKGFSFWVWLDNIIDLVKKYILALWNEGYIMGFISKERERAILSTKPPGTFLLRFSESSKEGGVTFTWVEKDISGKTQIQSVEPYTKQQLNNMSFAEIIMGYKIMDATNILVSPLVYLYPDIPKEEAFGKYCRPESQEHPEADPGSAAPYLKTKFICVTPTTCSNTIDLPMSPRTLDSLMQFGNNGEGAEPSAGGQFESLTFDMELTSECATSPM

CC(C)OC(=O)Nc1cccc(Cl)c1
inactive: all assays above

COP(=S)(OC)Oc1ccc([N+](=O)[O-])cc1
inactive: all assays above

N#CN
inactive: all assays above

Reference: PubChem BioAssay (EPA / NIEHS)
